Bioassay records from PubChem.
ATXN viability: viability counter-screen for ATXN expression inhibitors; AID 651635; hit rate 0.49% among 400,000; Potency, µM (top dose mostly 56.7 µM), most hits filed as cytotoxic; S2 cells (HEK-293 line with an ATXN2-luciferase reporter) viability, CellTiter-Fluor protease fluorescence, 24 h; further: nearly all actives have a fitted effect of over 40% in size
ATXN2 expr inh: reduces ATXN2 reporter expression in HEK-293 cells. hit rate 0.72% among 360,000. HEK-293 ATXN2-luciferase reporter, luminescence, 24 h. Potency, µM (titrated, usually from 57 µM), inactives show at the top dose activity change, negative = inhibition, most hits filed as inhibitors; further: on the % scale 0 is the no-effect control and ±100 the full control effect; nearly all actives have a fitted effect of over 55% in size
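qHTS (up to 57 uM final) was run with 24 h compound exposure of reporter cells at 37 °C. Each well was multiplexed: SteadyGlo luminescence measured ATXN2-luciferase expression after a fluorogenic Gly-Phe-AFC viability readout (25 uM final).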
HepG2 tox: HepG2 cytotoxicity, counter-screen for TGF-b inhibitors; HepG2 CAGA-GFP viability, ATP luminescence, 18 h; AID 588856; Potency, µM (titrated, usually from 46.1 µM), without a hit: at the highest dose activity change, negative = cytotoxicity, actives largely listed as cytotoxic; hit rate 0.76% among 410,000
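HepG2 CAGA-GFP cells (1000/well, DMEM with 1% FBS) received compound, then TGF-beta at 500 pg/mL final, and were incubated 18 hours at 37 degrees C. Viability was read by CellTiter-Glo luminescence. Media-only wells were set as complete cell-killing and DMSO as no toxicity.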
TGFb SMAD3 inh: inhibitors of TGF-b signaling; HepG2 CAGA-GFP TGF-b/SMAD3 reporter, GFP fluorescence, 18 h; TGF-beta stimulated, 500 pg/mL final; Potency, µM (top dose mostly 46.1 µM), without a hit: top-dose activity, negative = inhibition, actives largely listed as inhibitors; hit rate 1.2% among 410,000; AID 588855; further: on the % scale 0 is the no-effect control and ±100 the full control effect; nearly all actives have a fitted effect of over 65% in size
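Cell-based qHTS in HEPG2 carrying a CAGA-GFP Smad reporter; compounds added before 500 pg/mL final TGF-beta, 18 h incubation at 37 degrees C, GFP fluorescence quantified per cell by imaging cytometry.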
RORgamma inh: inhibitors of mouse ROR gamma transcriptional activity; hit rate 5.4% among 310,000; Potency, µM (titrated, usually from 53.6 µM), without a hit: at the top dose activity change, negative = inhibition, usual class: inhibitors; AID 2551; P51450; Drosophila S2 Gal4-RORgamma UAS-luciferase reporter, 20 h; further: on the % scale 0 is the no-effect control and ±100 the full control effect; nearly all actives have a fitted effect of over 60% in size
Target sequence (P51450 whole entry, looked up, the tested form may be a part): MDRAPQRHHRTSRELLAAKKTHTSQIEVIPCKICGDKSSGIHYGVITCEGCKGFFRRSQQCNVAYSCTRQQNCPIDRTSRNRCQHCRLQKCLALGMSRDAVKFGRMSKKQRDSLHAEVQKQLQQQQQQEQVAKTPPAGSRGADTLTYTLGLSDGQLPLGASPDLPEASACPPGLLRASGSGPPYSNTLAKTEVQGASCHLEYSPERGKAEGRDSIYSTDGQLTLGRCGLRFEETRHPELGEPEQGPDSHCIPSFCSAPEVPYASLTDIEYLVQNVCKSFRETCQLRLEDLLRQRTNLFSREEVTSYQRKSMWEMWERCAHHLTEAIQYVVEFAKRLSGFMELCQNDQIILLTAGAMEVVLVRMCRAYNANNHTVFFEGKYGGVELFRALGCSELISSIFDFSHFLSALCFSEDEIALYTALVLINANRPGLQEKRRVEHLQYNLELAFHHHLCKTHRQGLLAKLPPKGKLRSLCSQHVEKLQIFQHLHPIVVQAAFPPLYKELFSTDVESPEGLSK
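Using a luciferase readout, inhibitors were identified by reduced reporter activity in Drosophila cells coexpressing a copper-inducible Gal4–ROR gamma fusion and UAS-driven Photinus luciferase, incubated 20 hr after 700 uM copper sulfate.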
VP16 counter: inhibits Gal4-VP16 luciferase reporter, ROR gamma counter-screen; Drosophila S2 Gal4-VP16 UAS-luciferase, luminescence, 20 h; Potency, µM (titrated, usually from 53.6 µM), inactives show at the highest dose activity, negative = inhibition, actives largely listed as inhibitors; hit rate 3.5% among 310,000; AID 2546;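 further: Gal4-VP16 expression switched on by copper sulfate through the metallothionein promoter; on the % scale 0 is the no-effect control and ±100 the full control effect; nearly all actives have a fitted effect of over 50% in size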
Starred values were filed as active, the others as inactive; i = inactive; ? = inconclusive; / = not tested or not shown; [ ] = dose if it differs, or a comment. A selection: hits, their analogues and other compounds. The true share with any hit is near 6.3%. The call rests on the fitted dose curve; in most records, active means well fitted curve in the direction sought with a large enough effect; inconclusive means small, poorly fitted or top-dose-only effect, or another doubt; inactive means no such curve, though single readings can be large; an effect the other way counts as inactive or inconclusive. Potency means the concentration at half of the fitted maximal effect.

SMILES	ATXN viability	ATXN2 expr inh	HepG2 tox	TGFb SMAD3 inh	RORgamma inh	VP16 counter
COc1cccc(CNC(=O)C(C)n2c(=O)cc(-c3ccccc3)c3c(C)nn(C)c32)c1 (stereo not drawn)	i	11%	1%	1%	/	/
O=C(O)c1cc(-c2ccc(/C=C3\NC(=O)N(c4ccccc4)C3=O)o2)ccc1Cl	i	/	3%	4%	1%	-8%
CCN(Cc1ccc(OC)cc1)c1ccc(-c2nc(-c3ccncc3)no2)cc1[N+](=O)[O-]	i	-11%	-45%	-3%	/	/
COC(=O)c1c(NC(=O)Cc2cccs2)sc2c1CCC(C)C2 (stereo not drawn)	i	21%	-10%	2%	?	-14%
N#Cc1c(NC(=O)c2ccccc2)sc2c1CCCCC2	i	59%	-11%	1%	?	?
COc1ccc(S(=O)(=O)Nc2ccc(-n3cccc3)cc2)cc1	/	-26%	-27%	-6%	11µM*	11µM*
CC1(C)CC2=C(CO1)C(=S)NC(c1ccccc1)N2CC1CCCO1 (stereo not drawn)	i	-11%	50%	12%	16µM*	?
CCOc1c2c(nc3ccc(Cl)cc13)CCC2	i	-14%	-23%	-26%	11µM*	-24%
COc1ccc2c(Sc3ccccc3)c(C(=O)NCc3cc(Br)ccc3OC)[nH]c2c1	i	13%	-8%	0%	/	/
CC(C)c1cc(C(C)C)c(S(=O)(=O)Nc2cccc3cccnc23)c(C(C)C)c1	/	/	/	/	0.05µM*	-90%
N#CC1=C(S)N=C(N)C(c2nc(-c3ccccc3)cs2)C12CCCC2 (stereo not drawn)	?	6%	6%	2%	10µM*	-21%
Cc1ccc(S(=O)(=O)/N=C2\C=C(Nc3cccc(C(=O)O)c3)C(=O)c3ccccc32)c(C)c1	/	32µM*	16µM*	13µM*	?	?
COc1ccc2c(c1OC)C(Cc1ccccc1)N1CCc3cc4c(cc3C1=C2)OCO4 (stereo not drawn)	/	/	/	/	?	14µM*
CCOc1ccc(-c2c(C)nn3c(C)c(C(=O)NCc4ccc(Cl)cc4)cnc23)cc1OCC	i	-4%	-4%	-2%	/	/
Cc1ccc(Sc2ncccc2C(=O)NCc2cc([N+](=O)[O-])ccc2O)c(C)c1	i	4%	-15%	-22%	5µM*	7.1µM*
Cn1c(=O)c2c(nc(NCc3ccco3)n2C/C=C/c2ccccc2)n(C)c1=O	?	?	-32%	4µM*	2.2µM*	4.5µM*
O=C(COc1ccc(Cl)cc1Cl)N/N=C/c1ccc(OC2OC(CO)C(O)C(O)C2O)cc1 (stereo not drawn)	i	/	-60%	-10%	11µM*	4%
CC(OC(=O)/C=C/c1ccc2ccccc2n1)C(=O)N(C)c1ccccc1 (stereo not drawn)	i	36%	3%	-8%	/	/
COc1cc(OC)cc(C(=O)Nc2ccc(Nc3ccccc3)cc2)c1	?	/	-33%	-26%	30%	-1%
Cc1cc(-c2ccccc2)n2ncc(-c3ccccc3)c2n1	i	3%	-18%	7%	?	10µM*
COC(=O)c1ccccc1Nc1ccccc1	?	-5%	-2%	0%	-13%	-10%
CCN(CCCNC(=O)c1cc2c(Cl)nc3ccccc3c2s1)Cc1ccccc1	?	?	-85%	-104%	/	/
COc1cccc(-c2nnc(NC(=O)c3ccc(Cl)s3)o2)c1	/	?	-30%	?	0.25µM*	0.22µM*
O=C(N/N=C/c1cc([N+](=O)[O-])ccc1O)c1cccc2ccccc12	/	/	/	/	2.8µM*	2.2µM*
COc1ccc(NC(=O)/C=C/c2ccc(S(=O)(=O)N3CCOCC3)cc2)cc1	i	8%	-13%	0%	/	/
CCOc1cc(/C=N/NC(=O)c2cccnc2)ccc1O	i	1%	5%	9%	-27%	2%
Cn1c(=O)c2c(nc(N/N=C/c3ccc(OC(=O)c4ccco4)cc3)n2Cc2ccc(F)cc2)n(C)c1=O	i	-4%	-19%	0%	-11%	18µM*
CCC(=O)N1CCN(c2ccc(NC(=S)NC(=O)c3cc4ccccc4o3)cc2)CC1	i	-20%	30%	-1%	13µM*	4µM*
O=C(Nc1cccc(O)c1)c1cc(-c2cccs2)on1	i	9%	8%	10%	2µM*	3.5µM*
Cc1ccc2nc3c(cc(C(=O)NCc4ccco4)c(=N)n3C(C)C)c(=O)n2c1	i	-12%	5%	-16%	/	/
